Experimental data reported in PubChem BioAssay AID1159580 (chemical genetic matrix, 2015).
About 2,000 (36%) of roughly 5,500 compounds were called active. About 18% were inconclusive and are not listed. Rule as the data show it: active = normalized growth mostly below about 0.91 (no sharp cut-off); inconclusive = no clear call, values can overlap the other calls; inactive = mostly above about 0.92. The list shows a part of the results.

Assay: chemical genetic growth profiling, strain panel (AID 1159580);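 also: tested at 20 µM; growth read once vehicle control cultures reached saturation at 30 °C; 1 = growth at the plate median or of vehicle wells; lower values mean less growth of the strain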
Settings: growth OD
[1] = S. cerevisiae deletion strains, locus YAL013W, strain DEP1, stronger effect = lower value
[2] = S. cerevisiae deletion strains, locus YBR021W, strain FUR4, stronger effect = lower value
[3] = S. cerevisiae deletion strains, locus YBR229C, strain ROT2, stronger effect = lower value
[4] = S. cerevisiae deletion strains, locus YCL029C, strain bik1, stronger effect = lower value
[5] = S. cerevisiae deletion strains, locus YDL035C, strain GPR1, stronger effect = lower value
[6] = S. cerevisiae deletion strains, locus YDL074C, strain BRE1, stronger effect = lower value
[7] = S. cerevisiae deletion strains, locus YDL101C, strain DUN1, stronger effect = lower value
[8] = S. cerevisiae deletion strains, locus YDL134C, strain PPH21, stronger effect = lower value
[9] = S. cerevisiae deletion strains, locus YDL185W, strain tfp1, stronger effect = lower value
[10] = S. cerevisiae deletion strains, locus YDL192W, strain arf1, stronger effect = lower value
[11] = S. cerevisiae deletion strains, locus YDR101C, strain arx1, stronger effect = lower value
[12] = S. cerevisiae deletion strains, locus YDR162C, strain NBP2, stronger effect = lower value
[13] = S. cerevisiae deletion strains, locus YDR318W, strain mcm21, stronger effect = lower value
[14] = S. cerevisiae deletion strains, locus YDR388W, stronger effect = lower value
[15] = S. cerevisiae deletion strains, locus YDR502C, strain sam2, stronger effect = lower value
[16] = S. cerevisiae deletion strains, locus YEL061C, strain CIN8, stronger effect = lower value
[17] = S. cerevisiae deletion strains, locus YER110C, stronger effect = lower value
[18] = S. cerevisiae deletion strains, locus YER155C, strain BEM2, stronger effect = lower value
[19] = S. cerevisiae deletion strains, locus YER167W, strain BCK2, stronger effect = lower value
[20] = S. cerevisiae deletion strains, locus YGL078C, strain dbp3, stronger effect = lower value
[21] = S. cerevisiae deletion strains, locus YGL086W, strain mad1, stronger effect = lower value
[22] = S. cerevisiae deletion strains, locus YGL248W, strain PDE1, stronger effect = lower value
[23] = S. cerevisiae deletion strains, locus YGR078C, strain PAC10, stronger effect = lower value
[24] = S. cerevisiae deletion strains, locus YGR135W, strain pre9, stronger effect = lower value
[25] = S. cerevisiae deletion strains, locus YGR229C, strain SMI1, stronger effect = lower value
[26] = S. cerevisiae deletion strains, locus YGR252W, strain gcn5, stronger effect = lower value
[27] = S. cerevisiae deletion strains, locus YHR030C, strain SLT2, stronger effect = lower value
[28] = S. cerevisiae deletion strains, locus YHR079C, strain IRE1 (second series), stronger effect = lower value
[29] = S. cerevisiae deletion strains, locus YHR094C, strain hxt1, stronger effect = lower value
[30] = S. cerevisiae deletion strains, locus YHR129C, strain ARP1, stronger effect = lower value
[31] = S. cerevisiae deletion strains, locus YHR200W, strain rpn10, stronger effect = lower value
[32] = S. cerevisiae deletion strains, locus YIL066C, strain RNR3, stronger effect = lower value
[33] = S. cerevisiae deletion strains, locus YIL073C, strain SPO22, stronger effect = lower value
[34] = S. cerevisiae deletion strains, locus YIL125W, strain kgd1, stronger effect = lower value
[35] = S. cerevisiae deletion strains, locus YIR030C, strain dcg1, stronger effect = lower value
[36] = S. cerevisiae deletion strains, locus YJL095W, strain BCK1, stronger effect = lower value
[37] = S. cerevisiae deletion strains, locus YJL134W, strain LCB3, stronger effect = lower value
[38] = S. cerevisiae deletion strains, locus YJL168C, strain set2, stronger effect = lower value
[39] = S. cerevisiae deletion strains, locus YJL187C, strain SWE1 (second series), stronger effect = lower value
[40] = S. cerevisiae deletion strains, locus YJR043C, strain POL32, stronger effect = lower value
[41] = S. cerevisiae deletion strains, locus YJR075W, strain HOC1, stronger effect = lower value
[42] = S. cerevisiae deletion strains, locus YKL009W, strain mrt4, stronger effect = lower value
[43] = S. cerevisiae deletion strains, locus YKL068W, stronger effect = lower value
[44] = S. cerevisiae deletion strains, locus YKL085W, strain MDH1 (second series), stronger effect = lower value
[45] = S. cerevisiae deletion strains, locus YKL085W, strain MDH1, stronger effect = lower value
[46] = S. cerevisiae deletion strains, locus YKR001C, strain vps1, stronger effect = lower value
[47] = S. cerevisiae deletion strains, locus YLR039C, strain RIC1, stronger effect = lower value
[48] = S. cerevisiae deletion strains, locus YLR058C, strain SHM2, stronger effect = lower value
[49] = S. cerevisiae deletion strains, locus YLR102C, strain apc9, stronger effect = lower value
[50] = S. cerevisiae deletion strains, locus YLR262C, strain YPT6, stronger effect = lower value
[51] = S. cerevisiae deletion strains, locus YLR268W, strain sec22, stronger effect = lower value
[52] = S. cerevisiae deletion strains, locus YLR330W, strain CHS5, stronger effect = lower value
[53] = S. cerevisiae deletion strains, locus YLR342W, strain FKS1 (second series), stronger effect = lower value
[54] = S. cerevisiae deletion strains, locus YLR371W, strain rom2, stronger effect = lower value
[55] = S. cerevisiae deletion strains, locus YLR418C, strain cdc73, stronger effect = lower value
[56] = S. cerevisiae deletion strains, locus YML016C, strain PPZ1, stronger effect = lower value
[57] = S. cerevisiae deletion strains, locus YML032C, strain rad52, stronger effect = lower value
[58] = S. cerevisiae deletion strains, locus YML124C, strain tub3, stronger effect = lower value
[59] = S. cerevisiae deletion strains, locus YMR078C, strain ctf18, stronger effect = lower value
[60] = S. cerevisiae deletion strains, locus YMR223W, strain ubp8, stronger effect = lower value
[61] = S. cerevisiae deletion strains, locus YMR307W, strain GAS1, stronger effect = lower value
[62] = S. cerevisiae deletion strains, locus YNL067W, strain RPL9B, stronger effect = lower value
[63] = S. cerevisiae deletion strains, locus YNL233W, strain BNI4, stronger effect = lower value
[64] = S. cerevisiae deletion strains, locus YNL250W, strain rad50, stronger effect = lower value
[65] = S. cerevisiae deletion strains, locus YNL271C, strain bni1, stronger effect = lower value
[66] = S. cerevisiae deletion strains, locus YNL298W, strain CLA4, stronger effect = lower value
[67] = S. cerevisiae deletion strains, locus YNL307C, strain MCK1, stronger effect = lower value
[68] = S. cerevisiae deletion strains, locus YNL322C, strain KRE1, stronger effect = lower value
[69] = S. cerevisiae deletion strains, locus YNR052C, strain pop2, stronger effect = lower value
[70] = S. cerevisiae deletion strains, locus YOL012C, strain htz1
[71] = S. cerevisiae deletion strains, locus YOL147C, strain pex11, stronger effect = lower value
[72] = S. cerevisiae deletion strains, locus YOR061W, strain CKA2, stronger effect = lower value
[73] = S. cerevisiae deletion strains, locus YOR069W, strain VPS5, stronger effect = lower value
[74] = S. cerevisiae deletion strains, locus YOR136W, strain idh2, stronger effect = lower value
[75] = S. cerevisiae deletion strains, locus YOR144C, strain elg1, stronger effect = lower value
[76] = S. cerevisiae deletion strains, locus YOR184W, strain ser1, stronger effect = lower value
[77] = S. cerevisiae deletion strains, locus YOR316C, strain cot1, stronger effect = lower value
[78] = S. cerevisiae deletion strains, locus YPR119W, strain clb2, stronger effect = lower value
[79] = S. cerevisiae deletion strains, locus YPR141C, strain kar3, stronger effect = lower value
[80] = S. cerevisiae deletion strains, locus YPR163C, strain tif3, stronger effect = lower value
[81] = S. cerevisiae deletion strains, locus YPR167C, strain met16, stronger effect = lower value
[82] = S. cerevisiae deletion strains, strain wtn01, stronger effect = lower value
[83] = S. cerevisiae strains, strain wild type, stronger effect = lower value

Measured: normalized growth

COC(=O)CC1C2(C)CC34OC5(C)OC6(C7/C(=C(/O)C(C)C)C(=O)OC(c8ccoc8)C7(C)C(OC(=O)C(C)C)C(OC)C6(O5)C13C)C(OC)C4(OC)C2OC(C)=O (centres undefined)
inactive: [1] 0.997 | [2] 1.02 | [3] 1 | [4] 0.99 | [5] 1.02 | [6] 1.01 | [7] 1.01 | [8] 1.01 | [9] 0.991 | [10] 0.994 | [11] 0.991 | [12] 1.01 | [13] 0.988 | [14] 0.995 | [15] 0.988 | [16] 0.994 | [17] 0.988 | [18] 1 | [19] 1.02 | [20] 0.979 | [21] 0.975 | [22] 1.01 | [23] 1.02 | [24] 0.987 | [25] 1 | [26] 0.937 | [27] 1.01 | [28] 0.985 | [29] 0.989 | [30] 1.01 | [31] 0.99 | [32] 1.03 | [33] 1.03 | [34] 0.991 | [35] 0.996 | [36] 1.03 | [37] 1.01 | [38] 0.986 | [39] 1.01 | [40] 1.01 | [41] 1.01 | [42] 0.984 | [43] 1 | [44] 1 | [45] 1 | [46] 0.988 | [47] 1.04 | [48] 1.01 | [49] 0.988 | [50] 1.05 | [51] 0.989 | [52] 1.01 | [53] 0.999 | [54] 0.983 | [55] 1.01 | [56] 1 | [57] 0.985 | [58] 0.99 | [59] 0.994 | [60] 0.994 | [61] 1.05 | [62] 1 | [63] 1.04 | [64] 1.02 | [65] 0.992 | [66] 0.987 | [67] 0.996 | [68] 1 | [69] 0.977 | [70] 0.95 | [71] 0.984 | [72] 1.01 | [73] 1.01 | [74] 0.991 | [75] 0.989 | [76] 0.976 | [77] 0.992 | [78] 0.982 | [79] 0.998 | [80] 0.999 | [81] 0.99 | [82] 0.974 | [83] 1.01

CCC(C)C(=O)OC1CC2(C)C(c3ccoc3)OC(=O)CC23OC2(C)OC34C(OC(=O)C(C)C)C3(O)C(OC(=O)C5(C)OC5C)C5(C)CC3(O)C(C)(C5C(=O)OC)C14O2 (centres undefined)
inactive: [1] 1.02 | [2] 1.01 | [3] 1 | [4] 1.04 | [5] 0.993 | [6] 1.01 | [7] 1.02 | [8] 1.01 | [9] 1.03 | [10] 1.01 | [11] 1.02 | S. cerevisiae deletion strains, locus YDR150W, strain NUM1, stronger effect = lower value 1.02 | [12] 0.996 | [13] 1.03 | [14] 1.02 | [15] 1.03 | [16] 1.01 | [17] 1.02 | [18] 1.02 | [19] 1.02 | [20] 1.02 | [21] 1 | [22] 1.01 | [23] 1.02 | [24] 1.03 | [25] 1.03 | [26] 0.977 | [27] 1.02 | [28] 1.02 | [29] 1.01 | [30] 1.01 | [31] 1.04 | [32] 1.02 | [33] 1 | [34] 1.01 | [35] 1.02 | [36] 1.04 | [37] 1.01 | [38] 1.02 | [39] 1.03 | [40] 1.04 | [41] 1.03 | [42] 0.994 | [43] 1.01 | [44] 1.01 | [45] 1.01 | S. cerevisiae deletion strains, locus YKL190W, strain CNB1, stronger effect = lower value 1 | [46] 1.01 | [47] 0.862 | [48] 0.999 | [49] 1.01 | [50] 0.77 | [51] 1.05 | [52] 1.08 | [53] 1.01 | [54] 1.03 | [55] 0.985 | [56] 1 | [57] 1.03 | [58] 1.01 | [59] 1.03 | [60] 0.999 | S. cerevisiae deletion strains, locus YMR263W, strain SAP30, stronger effect = lower value 1.04 | [61] 0.923 | [62] 1.03 | S. cerevisiae deletion strains, locus YNL128W, strain TEP1, stronger effect = lower value 1.01 | S. cerevisiae deletion strains, locus YNL153C, strain GIM3, stronger effect = lower value 1.03 | [63] 1.01 | [64] 1.02 | [65] 1.03 | [66] 1.03 | [67] 1.03 | [68] 1.02 | [69] 1.02 | S. cerevisiae deletion strains, locus YOL006C, strain TOP1, stronger effect = lower value 0.923 | [70] 1.81 | [71] 1.03 | [72] 0.991 | [73] 1.01 | [74] 1.01 | [75] 1.01 | [76] 1.04 | [77] 1.02 | S. cerevisiae deletion strains, locus YPL055C, strain LGE1, stronger effect = lower value 1.05 | S. cerevisiae deletion strains, locus YPL241C, strain CIN2, stronger effect = lower value 1.01 | [78] 1.01 | [79] 1.03 | [80] 1.02 | [81] 1.02 | [82] 1.03 | [83] 1
